Measured values as given in PubChem BioAssay AID2107 (National Center for Advancing Translational Sciences (NCATS), 2009).
About 20 (0.008%) of roughly 240,000 compounds were called active. Not shown: some 1% with an inconclusive outcome. A selection follows. Values without a mark were called inactive. Calls follow the shape of the dose curve; as a rule, active = well fitted inhibition curve with a large enough effect; inconclusive = small, poorly fitted or top-dose-only effect, or effect the other way; inactive = flat fitted curve, though single readings scatter.

target: Alpha-galactosidase A (Homo sapiens) (UniProt P06280); test: qHTS Assay for Inhibitors and Activators of Human alpha-Galactosidase From Spleen Homogenate; conditions: 4MU-alpha-Gal fluorescence, 40 min; series mostly up to 80 µM; activity change, negative = inhibition: at the top concentration;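 also: 0% = enzyme with vehicle and -100% = no enzyme basal signal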
Text: NIH Chemical Genomics Center [NCGC] NIH Molecular Libraries Probe Production Centers Network [MLPCN] MLPCN Grant: R03 MH084842-01 Assay Submitter (PI): Wei Zheng NCGC Assay Overview: Alpha-galactosidase is a homodimeric glycoprotein that hydrolyzes the terminal alpha-galactosyl moieties from glycolipids and glycoproteins. Deficiency of this enzyme results in Fabry Disease with progressive accumulation of globotriaosylceramide and other glycosphingolipids in vascular endothelial cells that causes renal failure, myocardial infarction and stroke, and premature death in patients. It has been reported that the improper folding and trafficking of alpha-galactosidase resulting from genetic mutations may account for a significant number of Fabry patients. […] We optimized this alpha-galactosidase assay in 1536-well plate format for identification of novel small molecule inhibitors or activators with structures other than the sugar analogs in order to develop new pharmacological chaperones. In particular, this assay is directed towards discovering compounds active in more natural setting, tissue homogenate, that may have been missed by screens of the purified enzyme under more stringent conditions.
NCGC Assay Protocol Summary: This is a fluorogenic enzyme assay with 4-methylumbelliferyl-alpha-D-galactopyranoside as the substrate and human spleen homogenate containing alpha-galactosidase as the enzyme preparation. Upon hydrolysis of this fluorogenic substrate, the resulting product, 4-methylumbelliferone (which excites at 365 nm and emits at 440 nm) can be detected by a fluorescence plate reader. Data were normalized to the controls for basal activity (without enzyme) and 100% activity (with enzyme). The AC50 values were determined from concentration-response data modeled with the standard Hill equation. Assay buffer: 50 mM citric acid (titrated with potassium phosphate to pH 5.0), 0.01% Tween-20 (pH 5.0 is an optimal condition for this enzyme assay) 1536-well assay protocol for the alpha-galactosidase from human spleen homogenate: (1) Add 2 ul/well spleen homogenate (1 ug) (2) Add 23 nL compounds in DMSO solution. The final titration was 0.5 nM to 58 uM. (3) Add 2 ul of substrate (1 mM final) (4) Incubate at 37C for 40 min (5) Add 2 ul stop solution (1M NaOH and 1M Glycine mixture, pH 10) (6) Detect the assay plate in a ViewLux plate reader (PerkinElmer) with Ex=365 nm and Em=440nm. Keywords: Alpha-galactosidase, Fabry Disease, pharmacological chaperone, chaperone therapy, high throughput screening, alpha- galactosidase inhibitor, MLSMR, MLSCN, NIH Roadmap, qHTS and NCGC

Chain of Alpha-galactosidase A (Homo sapiens) (P06280 32-429 limits assumed): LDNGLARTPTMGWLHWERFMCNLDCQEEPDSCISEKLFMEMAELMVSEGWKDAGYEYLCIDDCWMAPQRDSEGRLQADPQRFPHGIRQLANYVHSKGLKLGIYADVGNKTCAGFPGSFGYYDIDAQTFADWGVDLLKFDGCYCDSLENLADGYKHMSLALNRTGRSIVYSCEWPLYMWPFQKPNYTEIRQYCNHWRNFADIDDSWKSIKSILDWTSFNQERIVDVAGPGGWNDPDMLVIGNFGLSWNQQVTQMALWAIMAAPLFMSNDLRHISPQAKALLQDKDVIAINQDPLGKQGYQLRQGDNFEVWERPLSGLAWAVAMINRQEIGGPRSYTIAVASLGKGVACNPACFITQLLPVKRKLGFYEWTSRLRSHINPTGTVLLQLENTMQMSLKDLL

Compound	activity change, negative = inhibition
O=[N+]([O-])c1ccccc1S(=O)(=O)Nc1cccc2cccnc12	7.38%
C=C1CCN(Cc2ccc(OC)cc2)S(=O)(=O)c2ccccc21	4.53%
COc1cc(OC)c2c(c1C(CCN1CCCCC1)c1ccc(N(C)C)cc1)OC(=O)CC2c1ccc(N(C)C)cc1 (stereo not drawn)	3.68%
CCN(CC)S(=O)(=O)c1ccc(N(C)Cc2ccc(C(F)(F)F)cc2)nc1	-3.22%
CCOc1ccc(NC(=O)CN(C)CC(=O)Nc2cccc(Cl)c2C)cc1OCC	5.04%
Cc1cccc(NC(=S)Nc2ccc3cn[nH]c3c2)c1	8.94%
O=C(CCl)N(Cc1cccc([N+](=O)[O-])c1)c1cccc(Cl)c1	-10.7%
CCCCc1nn(-c2ccccc2C(F)(F)F)c(=O)n1Cc1ccc(-c2ccccc2S(=O)(=O)NC(=O)c2sccc2C)cc1	0.0031%
CCCCC/C=C/C=C/C=O	1.62%
CC(Sc1nnc2c(n1)C1CCC2(C)C1(C)C)C(=O)Nc1ccccc1 (stereo not drawn)	-0.44%
CO[C@@]12[C@@H](COC(N)=O)C3=C(C(=O)C(C)=C(N)C3=O)N1C[C@@H]1N[C@@H]12	-0.93%
O=C1CN(Cc2ccccc2)S(=O)(=O)c2ccccc21	-1.61%
CCOC(=O)Cn1c(=O)sc2cccc(Cl)c21	2.84%
Cc1nc2c(C(=O)NCc3cccs3)cnn2c(C)c1Cc1ccc(F)cc1	5.51%
Cc1ccc(OCC(=O)Nc2ccccc2Sc2ccc(Cl)cc2)c([N+](=O)[O-])n1	1.16%
Cc1cc2oc(=O)cc(-c3ccccc3)c2c(C)c1-c1ccc(OC(F)(F)F)cc1	0.0674%
H-EHIPA-OH	-2.79%
O=C(NC1CCN(Cc2ccccc2)CC1)c1ccc(Oc2cc(Cl)cc(Cl)c2)o1	-9.68%
Cc1ccc(CNC(=O)C2(C(F)(F)F)C/C(=C\Cc3ccccc3)CCCO2)o1 (stereo not drawn)	-9.28%
CCCC[C@@H]1C[C@H]1C(NC(=O)c1ccco1)c1ccc(C(=O)OC)cc1 (stereo partly drawn)	5.32%
CCCN1CCC(=O)N(C(CSc2ccc(OC)cc2)Cc2ccccc2)CC1 (stereo not drawn)	-1.67%
COc1ccc(C2/C=C\CN(C(=O)c3ccc(C)cc3)C(Cc3ccccc3)C(=O)N2Cc2ccc(F)cc2)cc1 (stereo not drawn)	6.34%
c1ccc2c(Nc3ccncc3)nc(-c3ccc4c(c3)OCO4)nc2c1	1.22%
COc1ccc(-c2ccc(OC)c(C3C4C=CCC(C)C4C(=O)N3Cc3ccccc3)c2)cc1C (stereo not drawn)	-4.44%
S=C(NCCc1ccccc1)NCc1ccccc1Cl	6.06%
C=CCN(C(=O)c1cc(C)cc(C)c1)C1(C(=O)Nc2ccccc2)CCN(C(C)C)CC1	-2.75%
CCCCCOc1ccc(/C=C/C(=O)NCCc2nc3ccccc3[nH]2)cc1OC	-6.34%
O=C(O)C1CC=CC2CCN(C3CCCCC3)C(=O)C21 (stereo not drawn)	5.49%
